Inhibition data for 85 molecules are collected here from PubChem BioAssay AID1259399 (Fisher Drug Discovery Resource Center, 2018).

One may read the inhibition as the change of the read-out against control, counted positive when it falls.

Out of some 160,000 compounds screened, about 240 (0.15%) were called active. No stated cut-off is given here; in the data, active means inhibition above about 40%; inactive means the rest. For the sample, actives were picked, then their nearest neighbours and some compounds at random.

Sequence of Cyclic GMP-AMP synthase (Mus musculus) (Q8C6L5 whole entry, looked up): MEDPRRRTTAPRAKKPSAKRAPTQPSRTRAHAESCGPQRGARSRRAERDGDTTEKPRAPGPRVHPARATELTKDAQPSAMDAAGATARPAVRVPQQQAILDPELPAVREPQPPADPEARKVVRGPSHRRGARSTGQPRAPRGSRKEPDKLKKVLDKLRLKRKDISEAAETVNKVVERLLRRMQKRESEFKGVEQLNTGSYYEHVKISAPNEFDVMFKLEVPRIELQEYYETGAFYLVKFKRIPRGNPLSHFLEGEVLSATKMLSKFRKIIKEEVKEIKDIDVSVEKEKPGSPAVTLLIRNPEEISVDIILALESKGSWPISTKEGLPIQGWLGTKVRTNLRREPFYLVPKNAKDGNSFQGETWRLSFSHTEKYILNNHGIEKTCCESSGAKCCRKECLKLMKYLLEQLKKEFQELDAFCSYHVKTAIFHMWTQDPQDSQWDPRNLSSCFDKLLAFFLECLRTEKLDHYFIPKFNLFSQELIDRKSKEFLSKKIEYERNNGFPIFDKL

The assay has as its target Cyclic GMP-AMP synthase (Mus musculus) (UniProt Q8C6L5). In words: inhibition of Mus musculus cGAS, primary biochemical chemiluminescence screen (AID 1259399).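 Further: 0% = negative control wells and 100% = reference inhibitor with no enzyme activity.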 Particulars: recombinant cGAS, Kinase-Glo ATP depletion luminescence; at 12.5 µM; hits give high values.
In the case of `CCOc1ccccc1NC(=O)CC(=O)N1[C@H](C)CCC[C@@H]1C`, the inhibition is -17.8% (inactive). Take `COc1ccc(C2NC(=O)N(C)C3=C2C(=O)N(Cc2ccc(F)cc2)C3)cc1` (stereo not given): the inhibition was -4.51% (inactive).

Take `Cc1cc(=O)[nH]c(SCc2cc(-c3ccco3)on2)c1C#N`: the inhibition is 9.2% (inactive). Regarding `CC(C)N(CC(=O)N(Cc1ccc(F)cc1)Cc1ccco1)C(=O)c1ccc(-c2ccccc2)cc1`, the inhibition was -5.81% (inactive). In the case of `COc1ccccc1C1=NOC(CN(Cc2ccccc2Cl)C(=O)C2CCC2)C1` (stereo not given) it was -4.91% (inactive); in that of `O=C(CCN1C(=O)COc2ccccc21)N1CCC2(CCCO2)CC1`, -9.44% (inactive); in that of `COc1ccccc1C(=O)N1CCN(c2ccc(F)cc2)C(=O)C1C` (stereo not given), -4.08% (inactive).

Regarding `N#Cc1ccc(-c2ccccc2)nc1SC(C(=O)O)c1ccccc1` (stereo not given), the inhibition was -4.77% (inactive). Next, `Cc1ccc2nc(-c3ccccc3F)c(NC(C)(C)CC(C)(C)C)n2c1`: -1.73% (inactive); `CCc1nc2c(OCCOc3ccccc3)cccn2c1N(C)C(=O)c1ccccc1F`: -3.16% (inactive); `O=C(O)CN1C(=O)/C(=C\c2ccc(F)c(Br)c2)SC1=S`: 49.9% (active). Consider `Cc1cc(C)n(-c2ccc(N3CCN(S(=O)(=O)c4ccc(C)c(C)c4)CC3)nn2)n1`, for which the inhibition is -8.08% (inactive). Next, `Cc1cnc(C(=O)N2CC(c3ccncc3)C2)cn1`: -13.8% (inactive); `N#CC1C(=N)SC(=N)C(C#N)C1c1ccco1` (stereo not given): 36.2% (inactive); `COc1ccc(-c2cc(NC(=O)c3cc(F)cc(C(F)(F)F)c3)n(-c3ccc(C)cc3)n2)cc1`: -4.28% (inactive). Next, `CC(C)(C)S(=O)(=O)c1ccc2nn(CC(=O)Nc3ccc(Cl)cc3)c(=O)n2n1`: -9.01% (inactive); `C/C(=N/OC(=O)C1CC1(c1ccccc1)c1ccccc1)c1ccccc1` (stereo not given): -5.77% (inactive). In the case of `COc1cc2c(cc1OC)C(CNC(=O)NC(C)(C)C)N(Cc1ccc(F)cc1)CC2` (stereo not given), the inhibition was -7.88% (inactive). As to `Cc1cc(OC(=O)c2ccc(OC(C)C)cc2)c([N+](=O)[O-])c(=O)[nH]1`, the inhibition is -0.422% (inactive). In the case of `Cc1ccc(C)c(CN2CCN(c3nc4c(c(=O)[nH]c(=O)n4C)n3CCC(C)C)CC2)c1`, the inhibition was -1.17% (inactive). Next, `Cc1nc2n(n1)C(=O)C(C(c1cccs1)N1CCN(CCO)CC1)S2` (stereo not given): -7.74% (inactive); `OC(COCc1ccccc1)CN(Cc1ccc(F)cc1)CC1CC(c2ccc3c(c2)OCO3)=NO1` (stereo not given): -4.2% (inactive); `O=C(Cn1nnc(-c2ccccc2)n1)Nc1c(F)cccc1F`: 4.62% (inactive). In the case of `CC1(C(=O)Nc2cccc3cccnc23)CCN1C(=O)Cc1ccccc1Cl` (stereo not given) it was -5.18% (inactive). For `CC(C)N(C(=O)CN1CCN(C(=O)c2cn(C)cc3c(=O)n(-c4ccccc4)nc2-3)CC1)C(C)C`, the inhibition is -8.86% (inactive). Regarding `COc1ccc(-n2ccnc(SCc3ccc(C)cc3)c2=O)cc1Cl`, the inhibition is -6.1% (inactive). For the molecule `CCCOc1nn(CCC)cc1C(=O)Nc1nccs1`, the inhibition was -6.36% (inactive).

Consider `CCc1cc(N2CCN(c3ccccc3F)CC2)nc(SCc2cccc(C(=O)NCC3CCCO3)c2)n1` (stereo not given), for which the inhibition was -4.77% (inactive). As to `c1ccc(Oc2cccc(-c3ccc4nnc(-c5ccc6nccnc6c5)n4c3)c2)cc1`, the inhibition was -8.11% (inactive). In the case of `Cc1ccc(S(=O)(=O)N(Cc2ccco2)Cc2nccn2Cc2ccc(C(F)(F)F)cc2)cc1` it was -8.05% (inactive); in that of `O=C(COc1ccc(Cl)cc1)Nc1c(-c2cccc(F)c2)nc2ccccn12`, -8.5% (inactive). As to `O=C1c2ccccc2C(=O)N1CN(C(=O)C(F)(F)F)c1ccc(I)cc1`, the inhibition was -2.77% (inactive). `CCc1nc2c(OCCOc3ccc(F)cc3)cccn2c1N(C)C(=O)c1ccncc1`: the inhibition was -2.55% (inactive). With `COc1ccc(/C=C/C(=O)N2CCC3(CC2)CC3C(=O)N2CCN(c3ccccn3)CC2)cc1OC` (stereo not given), the inhibition was -22.2% (inactive). For the molecule `O=C(CN1CCCC1Cn1cccn1)NCCc1ccc(F)cc1` (stereo not given), the inhibition is -4.22% (inactive). In the case of `COc1ccc(C(=O)N2CCCC3(CC2)CNC(=O)O3)cc1N1CCOCC1` (stereo not given), the inhibition is -11.6% (inactive). In the case of `O=C1NC2(CCN(C(=O)COc3ccccc3)CC2)Nc2ccc(Cl)c(Cl)c21` it was -6.89% (inactive). In the case of `C=C(C)CN(CC)C(=O)c1ccc(-c2ccc(OC)c(OC)c2OC)s1` it was -8.29% (inactive).

As to `c1cc(C2CCN(C3CCC4(CCNCC4)CC3)CC2)ccn1`, the inhibition was -9.51% (inactive).

Regarding `COc1cccc(-c2cc(-c3ccc(C(=O)NCCc4ccc(OC)c(OC)c4)cc3)[nH]n2)c1`, the inhibition is -4.79% (inactive). For the molecule `CSc1ccc(C(=O)N2CCCC(CO)(CCCc3ccccc3)C2)cc1` (stereo not given), the inhibition is -6.85% (inactive). In the case of `COc1cc(CN(C)C(=O)c2c(C)noc2-c2ccccc2Cl)cc(OC)c1OC`, the inhibition was 2.4% (inactive). With `CCn1c(SCc2ccccc2OC(F)F)nnc1-c1c2c(nc3ccccc13)CCC2`, the inhibition was -4.53% (inactive). As for `CCCc1cc(C(=O)NC(CC)C2CCCO2)sc1C` (stereo not given), the inhibition was 3.24% (inactive).

Turning to `COc1ccc(CCNC(=O)CCc2cc3c(n2-c2ccc(OC)cc2)-c2ccccc2CC3)cc1`, the inhibition is -9.29% (inactive). In the case of `CCN1C(=O)N(C2Cc3ccccc3C2)C(=O)C12CCN(Cc1cccc3ncccc13)CC2`, the inhibition is -16.7% (inactive). As to `CC(C)(C)S(=O)(=O)c1ccc(N2CCN(c3ccc(Cl)cc3)CC2)nn1`, the inhibition was -8.96% (inactive). Turning to `CC1=C(C(=O)OCC(C)C)C23C(=O)c4ccccc4C2(OC(=N)C3C#N)O1` (stereo not given), the inhibition is -3.99% (inactive). Next, `COCCCN(CC(=O)N1CCc2sccc2C1COc1ccc(Cl)c(C)c1)C(=O)c1cccc(OC)c1` (stereo not given): -4.66% (inactive); `C=CCN(Cc1cccnc1)C(=O)C1CCCN1C(=O)C1CCCCC1` (stereo not given): -14.1% (inactive); `CCn1c(=NC(=O)Cc2ccc(C)c(C)c2)sc2cc3c(cc21)OCCO3`: -9.59% (inactive). Take `Cc1nc(C2(NCc3csc(-c4ccoc4)n3)CCCC2)no1`: the inhibition is -13.3% (inactive).

On to `Cc1ccc2nc(-c3ccc([N+](=O)[O-])cc3)nc(-c3ccccc3)c2c1`, for which the inhibition was -7.39% (inactive).

With `O=C(N1CC[C@@H](O)C1)C1(c2cccc(Br)c2)CC1`, the inhibition was -0.654% (inactive). In the case of `CCOc1ccc(/C=C2/SC(=S)N(CC(=O)O)C2=O)cc1` it was -7.17% (inactive).

Consider `COc1ccc(-c2nnc3ccc(OCCNS(=O)(=O)c4cccs4)nn23)cc1`, for which the inhibition is -9.21% (inactive). In the case of `O=C1OC(C[N+](=O)[O-])C(Cl)=C1Oc1ccccc1` (stereo not given) it was 22.9% (inactive); in that of `CCOC(=O)CN(C(=O)c1cc(C)oc1C)[C@H]1[C@H](OC)[C@@H]2O[C@H]1c1ccccc12`, -0.832% (inactive). Next, `CCCc1nnc2sc(CCc3c(C)n[nH]c3C)nn12`: -9.34% (inactive); `CN(C)CCNc1cc(C(C)(C)C)nc2c(-c3ccc(Cl)cc3)cnn12`: -0.291% (inactive); `O=C(COc1ccc(Cl)cc1)NCC1CCN(c2nc(Cc3ccc(F)cc3)ns2)CC1`: -5.03% (inactive). Regarding `COc1cc(C=C2N=C(C(C)(C)C)OC2=O)ccc1OC(F)F`, the inhibition is 1.97% (inactive).

Consider `COc1ccccc1C(=O)N1CCN(c2cccc(Cl)c2C)C(=O)C1C` (stereo not given), for which the inhibition is 51.1% (active).

For `COCCN1C(=O)C(c2c(C(C)C)[nH]n(-c3ccc(Cl)c(Cl)c3)c2=O)=C([n+]2ccccc2)C1=O`, the inhibition was -8.94% (inactive). Consider `COc1ccccc1C(=O)N1CCC(n2c(=O)oc3ccc(Cl)cc32)CC1`, for which the inhibition is -5.6% (inactive). Consider `CCOC(=O)c1ccccc1NC(=O)CSc1nnc(C)c2cnn(-c3ccccc3OC)c12`, for which the inhibition was -1.28% (inactive).

Regarding `CCCS(=O)(=O)N1CCCC(C(=O)NC(C)CC)C1` (stereo not given), the inhibition was -2.19% (inactive). With `CCOC(=O)C1(Cc2ccc(OC)cc2)CCN(C(=O)C2CCCC2)CC1`, the inhibition is -2.47% (inactive). Next, `S=C(NN=CC1CC=CCC1)NC1CCCCC1` (stereo not given): -5.67% (inactive); `C=CC[C@@H]1CC=C[C@@H](C)N1Cc1nc(-c2ccc(C)o2)oc1C`: 0.508% (inactive). In the case of `C=CCn1c(SCC(=O)c2cc(C)n(CCOC)c2C)nc2scc(-c3ccccc3)c2c1=O` it was 1.74% (inactive); in that of `COc1ccc(OC)c(CC(=O)NC2CC(C)(C)Cc3c2cnn3-c2cccc(F)c2)c1` (stereo not given), -9.44% (inactive); in that of `CNC(=O)CN(Cc1cccc(Br)c1)C1CC1`, -8.9% (inactive). Next, `N#Cc1ccc(-c2csc(NC(=O)c3cc([N+](=O)[O-])ccc3Cl)n2)cc1`: -5.77% (inactive). As for `Cn1c(=O)[nH]c(=O)c2c1nc(N1CCN(Cc3ccccc3F)CC1)n2Cc1ccccc1`, the inhibition is -1.19% (inactive).

For `Cc1nc(SCC(=O)c2ccc(Cl)cc2)c(C#N)c(C)c1C`, the inhibition was -5.06% (inactive). Regarding `Cc1ccc(NC(=O)c2ccc(CSc3nc(Cl)cc(N4CCN(C/C=C/c5ccccc5)CC4)n3)cc2)cc1C`, the inhibition is -2.86% (inactive). On to `CC(Nc1ccc([N+](=O)[O-])cc1S(=O)(=O)N1CCOCC1)c1ccc(F)cc1F` (stereo not given), for which the inhibition is -8.24% (inactive). Next, `CC(O)CNC(c1nc(-c2ccc(Br)cc2)no1)C(C)C` (stereo not given): -3.51% (inactive). In the case of `Cc1ccccc1-n1cc(CN(C)C(=O)c2cn(Cc3cccc4ccccc34)nn2)cn1` it was -7.32% (inactive); in that of `Cc1ccc(-c2nc3cc(C)ccn3c2NC(=O)CC(C)C)cc1`, -7.17% (inactive). Next, `CSc1cccc(NC(=O)NCCNc2cc(-n3ccnc3C)nc(C)n2)c1`: -12.2% (inactive); `COc1cccc(C(CN2CCN(C(=O)c3oc4ccccc4c3C)CC2)OCc2cccc(Cl)c2)c1` (stereo not given): -3.76% (inactive).

Consider `CC(C)(C)c1ccc(C2SCC(=O)N2CCC(=O)O)cc1` (stereo not given), for which the inhibition is -3.76% (inactive). In the case of `O=C1NC2(CCN(Cc3ccccc3[N+](=O)[O-])CC2)Nc2ccc(Br)cc21` it was -4.81% (inactive).
